{"source": "paper PMC7819943", "about": "“Rice protein-binding microarrays: a tool to detect cis-acting elements near promoter regions in rice”", "note": "Over roughly 68,000 sequences, “fluorescence intensity (a.u.)” has its median near 9,100; the highest 2% begin near 16,000. The entries come from a sample that favours the highest values as a whole.", "data": [{"target": "OsWRKY34 (Oryza sativa, UniProt Q0JBA9 1-250)", "sequence (Q0JBA9 entry or part of it)": "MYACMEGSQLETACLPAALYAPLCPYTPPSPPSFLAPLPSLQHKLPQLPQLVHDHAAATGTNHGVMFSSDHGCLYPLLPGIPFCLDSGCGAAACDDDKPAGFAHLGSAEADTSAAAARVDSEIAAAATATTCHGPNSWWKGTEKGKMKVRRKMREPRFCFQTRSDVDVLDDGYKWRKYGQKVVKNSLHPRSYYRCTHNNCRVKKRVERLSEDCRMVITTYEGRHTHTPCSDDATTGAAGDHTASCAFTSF", "test": "protein-binding microarray (RPBM); PBS, 2% BSA, 51.3 ng/ul salmon testes DNA, 50 uM zinc acetate, 200 nM TF, 25 C, 1 h; high values mean tight binding", "settings": "protein: recombinant; tags: N-terminal polyhistidine and DsRed monomer fusion (pET32a); label: CyDye5-dUTP incorporated in the synthesized complementary strand; 3' TTTTT single-stranded linker to array surface; dsDNA, one strand shown", "procedure,_shortened": "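Transcription factors were made in E. coli BL21-CodonPlus as N-terminal fusions to a polyhistidine tag and DsRed, then purified on Ni–NTA. After primer extension with Cy5-dUTP and blocking with 2% BSA, a custom Agilent array was exposed for 1 h at 25 °C to 200 nM protein in PBS, 2% BSA, salmon testes DNA and 50 µM zinc acetate. Washed arrays were scanned on an Axon 4000B, and the binding signal is per-feature fluorescence intensity in arbitrary units.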", "values": [{"sequence": "CCATCGGTACCATCTGTTTCGTCTACTTCCTTTGTAATCTCGGAGTCACCTAGTGCAG", "binding signal": "9150 fluorescence intensity (a.u.)"}, {"sequence": "GGCCTTGTTCGGTTGGTCCGGGAATGACTGGGGTTGGGCTCGGAGTCACCTAGTGCAG", "binding signal": "9210 fluorescence intensity (a.u.)"}, {"sequence": "TTTTAATCTCATTTTTTTTAACGGTTTTGCTATAATTTTTCGGAGTCACCTAGTGCAG", "binding signal": "8850 fluorescence intensity (a.u.)"}, {"sequence": "TTTTCTTGTTTGATTGACATAATGGGCCCTACATATTTTTCGGAGTCACCTAGTGCAG", "binding signal": "8440 fluorescence intensity (a.u.)"}, {"sequence": "ATCGCTGGCTTATCATACTCTATTATACCTGCTCTAAGGACGGAGTCACCTAGTGCAG", "binding signal": "10000 fluorescence intensity (a.u.)"}, {"sequence": "GTTTTAATAATGTGTTTGTTTTGGGTTAAAAACCATACTACGGAGTCACCTAGTGCAG", "binding signal": "8340 fluorescence intensity (a.u.)"}, {"sequence": "ACAATGGCACGGTCTACAAAATATATTTTTGACCTTATTTCGGAGTCACCTAGTGCAG", "binding signal": "8440 fluorescence intensity (a.u.)"}, {"sequence": "GCTGACTTCATCTTCATTTTAATATATCTCAAACACCACGCGGAGTCACCTAGTGCAG", "binding signal": "10200 fluorescence intensity (a.u.)"}, {"sequence": "GATGTTCCTGGCCGTGATCGAGCTCCTGCGTTCTTGCTTACGGAGTCACCTAGTGCAG", "binding signal": "10400 fluorescence intensity (a.u.)"}, {"sequence": "GTGTATGTATATATGAGTATGTGTGTTTATATTGTATTTTCGGAGTCACCTAGTGCAG", "binding signal": "8460 fluorescence intensity (a.u.)"}, {"sequence": "CAGTTGGCCTGTTTGTTTGTTGGTTGTGATTAATCTGTGACGGAGTCACCTAGTGCAG", "binding signal": "18800 fluorescence intensity (a.u.)"}, {"sequence": "GGTTGAAGTTTTTGGCAGGGGTTAGTTTCGAAATAAGTTTCGGAGTCACCTAGTGCAG", "binding signal": "17900 fluorescence intensity (a.u.)"}, {"sequence": "GTTAGGGTTTTTTTTATTTTTCGATTTTTTTTGTGTTTTTCGGAGTCACCTAGTGCAG", "binding signal": "12000 fluorescence intensity (a.u.)"}, {"sequence": "CGGGCGATTCTAGGGTTATGGTTAGGGTTTTTTTTATTTTCGGAGTCACCTAGTGCAG", "binding signal": "14500 fluorescence intensity (a.u.)"}, {"sequence": "GCGTGTGTTGTGAGATGTATTATGTTGTGCTTTGTATTTTCGGAGTCACCTAGTGCAG", "binding signal": "14900 fluorescence intensity (a.u.)"}, {"sequence": "TTTTATGTTTGTTGGTTGTTGAGTTTATGTGATTATATTTCGGAGTCACCTAGTGCAG", "binding signal": "9050 fluorescence intensity (a.u.)"}, {"sequence": "GTTGAAGTTTTTGGCAGGGGTTAGTTTCGAAATAAGTTTTCGGAGTCACCTAGTGCAG", "binding signal": "8170 fluorescence intensity (a.u.)"}, {"sequence": "AGAACAGTTTTTAATCTGACATGTGCCTGTAGTTTGTTGTCGGAGTCACCTAGTGCAG", "binding signal": "10600 fluorescence intensity (a.u.)"}, {"sequence": "CGGGGCGTGAGGGGTTATGAGTATATTTGTATTTTTTTTTCGGAGTCACCTAGTGCAG", "binding signal": "18400 fluorescence intensity (a.u.)"}, {"sequence": "TTGAAGTTTTTGGCAGGGGTTAGTTTCGAAATAAGTTTTCCGGAGTCACCTAGTGCAG", "binding signal": "8480 fluorescence intensity (a.u.)"}, {"sequence": "TCTAGGGTTAGGGTTTCGTGATTTTTGGTTTTTTATTTTTCGGAGTCACCTAGTGCAG", "binding signal": "16900 fluorescence intensity (a.u.)"}, {"sequence": "TGGAGGTGGTGGTGGGAGGAAGGGGAGGAGGAGGCGCGGCCGGAGTCACCTAGTGCAG", "binding signal": "15100 fluorescence intensity (a.u.)"}, {"sequence": "AGCTGGCTAAATCATATTTCCAAAGTCTCTCTCGTCTCTCCGGAGTCACCTAGTGCAG", "binding signal": "8510 fluorescence intensity (a.u.)"}, {"sequence": "GCCTTCACAAAATCACAAGCGAATGATTTTACTGCCTTGCCGGAGTCACCTAGTGCAG", "binding signal": "9190 fluorescence intensity (a.u.)"}, {"sequence": "TGAGTTTTTGTTTGTATTGTTTGACTACTCGTCTTATTCACGGAGTCACCTAGTGCAG", "binding signal": "10400 fluorescence intensity (a.u.)"}, {"sequence": "AAGAGTACGGGTGGGGATGCTTTGGAGTTCACTCCAACTCCGGAGTCACCTAGTGCAG", "binding signal": "10300 fluorescence intensity (a.u.)"}, {"sequence": "TCCCGTACGCCTCTACTACCTCTTTTACCTGCGTGCCTTCCGGAGTCACCTAGTGCAG", "binding signal": "11100 fluorescence intensity (a.u.)"}, {"sequence": "CACCCTTCTTCTCACCCATTGACGGATGCCCTGGAGGTTTCGGAGTCACCTAGTGCAG", "binding signal": "10400 fluorescence intensity (a.u.)"}, {"sequence": "AGGGTTTGGTTGATTTTCGGATTTGGTTTGGTTTTGACGACGGAGTCACCTAGTGCAG", "binding signal": "13300 fluorescence intensity (a.u.)"}, {"sequence": "CGTTGATTTGGTTTGGGTTAGTTATGGGTTTGATTTTTTTCGGAGTCACCTAGTGCAG", "binding signal": "20600 fluorescence intensity (a.u.)"}, {"sequence": "ATTTTTTTCGGTTTGGTTGATTTTATTGAGTTACATTTACCGGAGTCACCTAGTGCAG", "binding signal": "10900 fluorescence intensity (a.u.)"}, {"sequence": "GTTATGGGTTTGATTTTTTTTCGTTTAGAAAGTTATGGGTCGGAGTCACCTAGTGCAG", "binding signal": "9220 fluorescence intensity (a.u.)"}, {"sequence": "AGTCGCAGTGGTTTTGGTTGGTTGGTTGATTACATTTTGACGGAGTCACCTAGTGCAG", "binding signal": "20000 fluorescence intensity (a.u.)"}, {"sequence": "GGGTTTTTGGTTTTGGTTTTGATTTTGATTTTGATTTTGACGGAGTCACCTAGTGCAG", "binding signal": "16400 fluorescence intensity (a.u.)"}, {"sequence": "GGTTTGGTTTTGTTTAGTGGGTTAGAAGCCAATGAGAGCACGGAGTCACCTAGTGCAG", "binding signal": "10300 fluorescence intensity (a.u.)"}, {"sequence": "CATCCGACCTCAACTCCTCTGTCCTCTACTACGCATCTCTCGGAGTCACCTAGTGCAG", "binding signal": "14100 fluorescence intensity (a.u.)"}, {"sequence": "GTGTGGGGCTTTTAACTTTTTGTCACTTTTAAATTTTAAACGGAGTCACCTAGTGCAG", "binding signal": "21300 fluorescence intensity (a.u.)"}, {"sequence": "ATTATGCATTTATTTTATTTGAAACTTTAATGCTTTTTTTCGGAGTCACCTAGTGCAG", "binding signal": "8110 fluorescence intensity (a.u.)"}, {"sequence": "TTATAAACTTGGTCAAACTTAATAAAGTTTGACTAGAAAACGGAGTCACCTAGTGCAG", "binding signal": "8320 fluorescence intensity (a.u.)"}, {"sequence": "GGGCTTATTTTTTTTTTTTAACTTTGTTATGCTCTAGAAACGGAGTCACCTAGTGCAG", "binding signal": "20100 fluorescence intensity (a.u.)"}, {"sequence": "TTTTTTTCTGGGGTTGCTTAGAATGGTACTAACTATGATTCGGAGTCACCTAGTGCAG", "binding signal": "8900 fluorescence intensity (a.u.)"}, {"sequence": "GTTAACTTGCTTATATGGTACTAGAAGAAAAACTTAATGGCGGAGTCACCTAGTGCAG", "binding signal": "64900 fluorescence intensity (a.u.)"}, {"sequence": "GTAGTTTTGTGAAATTTACTTTTTTTTTTTTTTTTGATAACGGAGTCACCTAGTGCAG", "binding signal": "9770 fluorescence intensity (a.u.)"}, {"sequence": "TATATTGCTCTTAATTTATTTGTGTTACTTTTTATGTGTTCGGAGTCACCTAGTGCAG", "binding signal": "8330 fluorescence intensity (a.u.)"}, {"sequence": "GATCACATGGGCCACACTTTTTTTTAATTATTTTTTGTGTCGGAGTCACCTAGTGCAG", "binding signal": "8040 fluorescence intensity (a.u.)"}]}]}
